Assay outcomes as filed in PubChem.
INS-1E GSIS act: primary screen for activators of insulin secretion dependent on glucose, INS-1E cells, GLuc reporter luminescence. INS-1E GLuc reporter insulin secretion, 2-3 h. activation, % at 16.6 µM. 0.61% of 370,000 active. AID 743287;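 active means lowest replicate activation of at least 40%, so every replicate reaches that level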;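 further: 0% = median of neutral control wells and 100% = median of IBMX positive control wells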
RAD52 inh: RAD52 (human) annealing inhibition | recombinant RAD52 DNA annealing, FRET fluorescence | inhibition, % at 18.7 µM | 0.46% of 360,000 active;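 active means every replicate showing at least 50% inhibition; inconclusive means mean inhibition at least 50% but not in every replicate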
MLL AF4-AF9 inh: inhibitors of human MLL-AF4/AF9 interaction | AID 651704 | 0.47% of 350,000 active | inhibition, % at 10 µM | AlphaScreen, biotin-AF4 peptide binding to FLAG-AF9;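 active means every replicate reaching a set inhibition limit, whatever the replicate mean, cut at about 25% in these data; inconclusive means mean inhibition reaches that limit but some replicates miss it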;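 further: 0% = plate neutral control median and 100% = total signal loss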
dFosB act-1: mouse delta FosB homodimer activation; purified delta FosB, TAMRA-CDK5 oligo fluorescence polarization; percent of positive-control signal above neutral wells; 0.99% of 340,000 active; activation, % at 25 µM; P13346;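 active means mean activation above about 17%, with every replicate also reaching it, limit read from the data, passing the limit was not always enough; inconclusive means only one of the two conditions met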
RAD54 branch: blocks human RAD54 Holliday junction branch migration; FAM/BHQ fluorescence; AID 602329; inhibition, % at 10.4 µM; 0.14% of 360,000 active; Q92698;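 active means mean normalized replicate activity at least 40 and at least half of replicates scoring 40 or more; inconclusive means only one of the two criteria met; inactive means mean below 40 and under half of replicates reaching 40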;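 further: 0% = median of neutral control wells and 100% = median of positive control wells; inhibitors cause a drop in the FAM fluorescence signal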
Target sequence (Q92698 whole entry, looked up): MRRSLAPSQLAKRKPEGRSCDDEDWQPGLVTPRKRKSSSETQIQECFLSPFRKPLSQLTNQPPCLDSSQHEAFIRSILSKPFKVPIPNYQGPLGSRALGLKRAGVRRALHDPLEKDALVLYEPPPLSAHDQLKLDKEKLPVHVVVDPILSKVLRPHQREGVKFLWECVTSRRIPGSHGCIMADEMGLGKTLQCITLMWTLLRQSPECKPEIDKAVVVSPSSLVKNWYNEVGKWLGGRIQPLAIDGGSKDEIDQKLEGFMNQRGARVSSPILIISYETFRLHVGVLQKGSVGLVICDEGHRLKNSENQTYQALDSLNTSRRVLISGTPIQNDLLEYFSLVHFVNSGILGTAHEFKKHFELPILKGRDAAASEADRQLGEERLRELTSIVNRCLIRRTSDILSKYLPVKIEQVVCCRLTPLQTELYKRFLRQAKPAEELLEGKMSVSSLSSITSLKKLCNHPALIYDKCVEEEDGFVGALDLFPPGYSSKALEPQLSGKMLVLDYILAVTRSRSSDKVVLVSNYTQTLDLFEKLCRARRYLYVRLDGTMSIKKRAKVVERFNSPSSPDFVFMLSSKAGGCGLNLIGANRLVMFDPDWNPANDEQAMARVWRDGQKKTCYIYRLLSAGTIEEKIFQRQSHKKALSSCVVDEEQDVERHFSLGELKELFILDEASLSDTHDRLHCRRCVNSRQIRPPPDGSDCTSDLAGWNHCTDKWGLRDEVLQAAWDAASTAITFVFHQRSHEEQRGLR
DENV2 CPE: DENV2-induced cell death inhibition. DENV2-infected cells, cytopathic effect rescue, plate reader. CPE inhibition, % at 9.99 µM. 1.7% of 350,000 active; in the data active means CPE inhibition above about 20%, passing the limit was not always enough; inconclusive means no clear call, values can overlap the other calls; tested in BHK-21 cells;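 further: 0% = median of neutral control wells and 100% = median of positive control wells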
dFosB act-2: activators of mouse delta FosB homodimer DNA binding | 2,400 tested, under 10 active | shares compounds with dFosB act-1 | purified delta FosB, TAMRA-CDK5 oligo fluorescence polarization; normalised: neutral wells 0, positive control 100 | activation, % at 24.9 µM;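 active means highest replicate activation at or above 34% and every replicate reaching that threshold; inconclusive means meets only one of the two criteria; inactive means meets neither criterion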;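 further: higher polarization means more probe DNA bound by delta FosB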
Starred values were filed as active, the others as inactive; i = inactive; ? = inconclusive; · = not tested or not shown. Sampled rows, rich in hits. Any-hit rate of the full collection: about 3.1%.

SMILES | INS-1E GSIS act | RAD52 inh | MLL AF4-AF9 inh | dFosB act-1 | RAD54 branch | DENV2 CPE | dFosB act-2
CCOC(=O)c1c(C)[nH]c(C(=O)OCC(=O)Nc2cc(C)ccc2OC)c1C | · | · | · | 23* | 1 | · | 0
O=C(NC(=S)Nc1ccccc1O)c1ccc(-c2ccc(Cl)cc2)o1 | · | · | · | -12 | 8 | · | ·
CCCCc1ccc(NC(=O)CSc2nc3ncccc3[nH]2)cc1 | 5 | -3 | -12 | 20* | 1 | 5 | -1
CO[C@@H]1CN(C)C(=O)c2cc(NC(=O)NC(C)C)ccc2OC[C@@H](C)N(Cc2ccc(-c3ccccn3)cc2)C[C@H]1C | -32 | 7 | 1 | · | -4 | -3 | ·
COc1ccc(NC(=O)COC(=O)c2ccc3c(c2)OCCO3)cc1OC | 31 | -10 | -13 | 48* | -1 | 10 | 2
O=C(NC1CC1)C1CCN(C2CCN(C(=O)c3c(F)cccc3Cl)CC2)CC1 | -13 | -23 | -2 | 27* | -8 | 5 | 2
O=C(Cn1nc(C(=O)O)c2ccccc2c1=O)Nc1nc(-c2ccccc2)cs1 | 20 | -13 | 0 | 69* | · | 2 | -2
O=C(C[C@H]1C[C@@H]2c3cc(NC(=O)C4CCOCC4)ccc3O[C@@H]2[C@H](CO)O1)NCc1ccc(Cl)cc1 | 4 | 13 | -1 | · | 5 | 0 | ·
O=C(Nc1ccc(OC(F)(F)F)cc1)N1CCN(c2ccnc3cc(Cl)ccc23)CC1 | -46 | -18 | -2 | 39* | · | -8 | -4
CO[C@@H]1CN(C)C(=O)c2cc(NC(=O)c3cc(C)on3)ccc2OC[C@@H](C)N(S(=O)(=O)c2ccccc2)C[C@H]1C | · | -4 | 0 | · | -10 | -3 | ·
COc1ccc(S(=O)(=O)N[C@H]2CC[C@@H](CC(=O)N3CCc4ccccc4C3)O[C@@H]2CO)cc1 | -11 | 3 | -1 | · | -13 | 2 | ·
O=C(NCc1ccc2c(c1)OCO2)c1ccc2c(=O)n(C3CCCC3)c(=O)[nH]c2c1 | · | · | · | 40* | -1 | · | -4
CCC(=O)Nc1ccc2c(c1)OC[C@@H](C)N(C(=O)CN(C)C)C[C@@H](C)[C@@H](OC)CN(C)C2=O | 8 | 3 | -1 | · | 12 | -9 | ·
COc1ccccc1-n1c(SCC(=O)Nc2ccc(NC(C)=O)cc2)nc2c([nH]c3ccccc32)c1=O | 11 | -8 | -2 | 7 | 6 | -5 | ·
CN(C)C(=O)c1cccc(-c2ccc([C@H]3[C@@H](CO)N4C(=O)CN(C(=O)C5CCCCC5)C[C@@H]34)cc2)c1 | -16 | -10 | -4 | · | · | 13 | ·
CC(=O)Nc1ccc2c(c1)C(=O)N(C)C[C@H](C)[C@H](CN(C)C(=O)OC(C)(C)C)O2 | -5 | · | · | · | · | · | ·
COc1ccccc1NC(=O)N1CC(=O)N2[C@H](CO)[C@H](c3ccc(-c4ccc(F)cc4)cc3)[C@@H]2C1 | -24 | -5 | 3 | · | · | -8 | ·
CO[C@H]1CN(C)C(=O)c2cc(NC(=O)C3CCC3)ccc2OC[C@@H](C)N(Cc2cccnc2)C[C@@H]1C | 1 | 1 | -3 | · | -6 | -2 | ·
CCS(=O)(=O)Nc1ccc(-c2nnc(SCC(=O)OC)o2)cc1 | · | · | · | -3 | -4 | · | ·
N#Cc1c(Cl)cccc1N1CCCC1 | · | -7 | -1 | -1 | 3 | 0 | ·
COc1ccc(CN(C)C[C@H]2Oc3ccc(NS(=O)(=O)c4cn(C)cn4)cc3CC(=O)N([C@@H](C)CO)C[C@H]2C)cc1 | 8 | -1 | 1 | · | -9 | · | ·
O=C(Cc1nnc(NC(=O)c2ccccc2)s1)N/N=C/c1cccc(O)c1 | -3 | -8 | 0 | 1 | 3 | -2 | ·
CCC(=O)N(C)C[C@@H]1Oc2ncc(-c3ccc(C)cc3)cc2C(=O)N([C@@H](C)CO)C[C@H]1C | 16 | 0 | -11 | · | 2 | 22* | ·
COc1ccc(Br)cc1CNC(=O)C1CCN(c2nnc(N3CCCC3=O)s2)CC1 | -3 | -3 | -1 | 43* | -23 | -2 | 2
O=C(Nc1cccc(F)c1)N1CCCCN2[C@H](CO)[C@H](c3ccc(C#CC4CC4)cc3)[C@H]2C1 | -12 | -4 | 18 | · | 7 | 9 | ·
COc1ccc(OC)c(NC(=O)Cn2cc(C#N)c3cc(Br)ccc32)c1 | · | · | · | 26* | -4 | · | 3
Cc1cc(C)c2nc(SCC(=O)NCCN3C(=O)CSC3=O)cc(C)c2c1 | 10 | -16 | 5 | -8 | -6 | 16 | ·
